Experimental data reported in the antibiotic and cytotoxicity screens of Wong et al. (2023).
The campaign covered roughly 39,000 compounds. About 3,300 (8.5%) were called active. This is one part of a sample in which actives are shown more often than they occur.

Tested on: HepG2
Assay: cytotoxicity call (relative viability < 0.9)
Conditions: 10 µM

Row | Compound | cytotoxicity call
1 | COc1ccc(S(=O)(=O)N2C[C@H](O)COC[C@H]3O[C@H](CC(=O)NCc4ccc(Cl)c(Cl)c4)CC[C@@H]32)cc1 | inactive
2 | CC(C)(C)S(=O)N1Cc2cc(C(=O)NCc3ccc4c(c3)OCO4)nc(-c3cccc(-c4cccc(F)c4)c3)c2[C@H]1CCO (stereo partly specified) | active
3 | O=C(C[C@@H]1CC[C@@H](NC(=O)CN2CCOCC2)[C@@H](CO)O1)NC1CCC1 | inactive
4 | C[C@@H]1CN([C@H](C)CO)C(=O)c2cc(NC(=O)Cc3ccccc3)ccc2O[C@@H](C)CCCCO[C@@H]1CN(C)Cc1ccc2c(c1)OCO2 | inactive
5 | O=C(C[C@H]1CC[C@H]2[C@@H](COC[C@@H](O)CN2S(=O)(=O)c2cccc(F)c2)O1)NCc1ccncn1 | inactive
6 | C[C@H](CO)N1C[C@H](C)[C@H](CN(C)S(=O)(=O)c2cn(C)cn2)Oc2ccc(NC(=O)CCCN(C)C)cc2CC1=O | inactive
7 | Cc1ccc(S(=O)(=O)Nc2ccc3c(c2)C(=O)N([C@@H](C)CO)C[C@@H](C)[C@@H](CN(C)Cc2ccc(C(F)(F)F)cc2)O3)cc1 | inactive
8 | C[C@@H]1CCCCO[C@H](CN(C)C(=O)NC2CCCCC2)[C@H](C)CN([C@@H](C)CO)C(=O)c2cc(NC(=O)c3ccncc3)ccc2O1 | inactive
9 | C[C@H]1CN([C@@H](C)CO)C(=O)c2cccc(NC(=O)Nc3ccc4c(c3)OCO4)c2O[C@@H]1CN(C)S(C)(=O)=O | inactive
10 | C[C@H]1CN([C@@H](C)CO)C(=O)Cc2cc(NC(=O)Nc3ccccc3)ccc2O[C@H]1CN(C)Cc1ccc(Oc2ccccc2)cc1 | active
11 | C[C@H]1CN([C@@H](C)CO)C(=O)c2cc(/C=C/c3ccccc3)cnc2O[C@@H]1CN(C)C(=O)c1cnccn1 | inactive
12 | CCS(=O)(=O)Nc1ccc2c(c1)C(=O)N(C)C[C@@H](OC)[C@H](C)CN(Cc1cccnc1)[C@H](C)CO2 | inactive
13 | C[C@@H]1CCCCO[C@H](CN(C)S(=O)(=O)c2ccc(Cl)cc2)[C@H](C)CN([C@H](C)CO)C(=O)c2cc(NC(=O)NC3CCCCC3)ccc2O1 | active
14 | C[C@@H]1CN([C@@H](C)CO)C(=O)c2cc(NC(=O)Nc3ccc(F)cc3)ccc2O[C@@H]1CN(C)Cc1ccc(C(=O)Nc2ccccc2N)cc1 | inactive
15 | C[C@@H]1CN([C@H](C)CO)C(=O)Cc2cc(NC(=O)Nc3ccc(F)cc3)ccc2O[C@@H]1CN(C)Cc1ccc(C(F)(F)F)cc1 | active
16 | COc1ccc(NC(=O)N(C)C[C@@H]2Oc3ccc(NC(=O)CCCCCC(=O)Nc4ccccc4N)cc3C(=O)N([C@H](C)CO)C[C@@H]2C)cc1 | active
17 | C[C@@H]1CN([C@@H](C)CO)C(=O)c2cccc(NC(=O)Nc3ccc(F)cc3)c2O[C@@H]1CN(C)S(C)(=O)=O | inactive
18 | C[C@H]1CCCCO[C@@H](CN(C)S(=O)(=O)c2ccc(F)cc2)[C@@H](C)CN([C@@H](C)CO)C(=O)c2cc(NC(=O)Nc3cccc4ccccc34)ccc2O1 | inactive

Row | Compound | cytotoxicity call
19 | CC(C)NC(=O)N(C)C[C@@H]1Oc2ccc(NC(=O)Cc3ccccc3)cc2CC(=O)N([C@@H](C)CO)C[C@@H]1C | inactive
20 | C[C@H]1CN([C@@H](C)CO)C(=O)c2cc(NC(=O)Nc3cccc4ccccc34)ccc2O[C@H]1CN(C)Cc1ccc(C(=O)Nc2ccccc2N)cc1 | inactive
21 | NC(=O)NCC#Cc1ccc2c(c1)[C@]1(C(=O)N2)[C@H](C(N)=O)[C@H]2C(=O)O[C@H](c3ccccc3)[C@H](c3ccccc3)N2[C@@H]1c1ccccc1OCCO | inactive
22 | C[C@H](CO)N1C[C@H](C)[C@H](CN(C)S(=O)(=O)c2ccc(F)cc2)OCCCC[C@H](C)Oc2ccc(NC(=O)Nc3ccc(C(F)(F)F)cc3)cc2C1=O | inactive
23 | Cl.OC(CCN1CCCCC1)(c1ccccc1)C1CCCCC1 (stereo unspecified) | inactive
24 | CNC(=O)[C@H]1O[C@H](n2cnc3c(NCc4cccc(I)c4)nc(Cl)nc32)[C@@H](O)[C@@H]1O | inactive
25 | COc1ccc(CN(C)C[C@@H]2OCCCC[C@@H](C)Oc3ccc(NC(=O)CCCCCC(=O)Nc4ccccc4N)cc3C(=O)N([C@H](C)CO)C[C@@H]2C)cc1 | inactive
26 | CN1CC(=O)NC1=O | inactive
27 | NC(=O)COc1ccccc1 | inactive
28 | O=S(=O)(c1cccc(OC(F)F)c1)N1[C@@H]2CC[C@@H](C2)[C@H]1c1nc2cccc(OCc3ccccc3)c2[nH]1 | inactive
29 | CCS(=O)(=O)NCC[C@H]1CC[C@H](NC(=O)C2CCOCC2)[C@@H](CO)O1 | inactive
30 | CC[C@@]1(O)C[C@H](O[C@H]2C[C@H](N(C)C)[C@H](O[C@H]3C[C@H](O)[C@H](O[C@H]4CCC(=O)[C@H](C)O4)[C@H](C)O3)[C@H](C)O2)c2c(cc3c(c2O)C(=O)c2c(O)cccc2C3=O)[C@H]1C(=O)OC | active
31 | c1ccc(CCNc2ccnc3cc4ccccc4cc23)cc1 | active
32 | C[C@@H]1CN([C@@H](C)CO)C(=O)c2cccc(NC(=O)Nc3ccccc3)c2O[C@@H]1CN(C)Cc1ccc(Cl)c(Cl)c1 | inactive
33 | C[C@H]1CN([C@@H](C)CO)C(=O)c2cccc(NS(=O)(=O)c3cccs3)c2O[C@H]1CN(C)S(=O)(=O)c1cn(C)cn1 | inactive
34 | Cc1noc(C)c1NC(=O)Nc1ccc2c(c1)C(=O)N([C@H](C)CO)C[C@H](C)[C@H](CN(C)C(=O)C1CCCCC1)OCCCC[C@H](C)O2 | inactive
35 | O=C(C[C@H]1CC[C@H]2[C@@H](COC[C@H](O)CN2C(=O)Nc2ccc(C(F)(F)F)cc2)O1)NCCc1ccncc1 | inactive
36 | Cc1noc(C)c1NC(=O)Nc1ccc2c(c1)C(=O)N([C@@H](C)CO)C[C@@H](C)[C@H](CN(C)CC1CC1)OCCCC[C@H](C)O2 | inactive
